# Source: PubChem BioAssay (NCATS)
# Inconclusive results are not listed. Unmarked numbers belong to inactive results. Activity calls are given as the source filed them. Calls come from the whole dose curve; as a rule, active = well fitted curve in the direction sought with a large enough effect; inconclusive = small, poorly fitted or top-dose-only effect, or another doubt; inactive = no such curve, though single readings can be large; an effect the other way counts as inactive or inconclusive.
# Experiment: BET inhibitor-based combinations targeting novel dependencies in MECOM-rearranged (r) AML: HNT-34 cell line (AID 2202234); note: nearly all actives have a fitted effect of over 35% in size;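 for viability (% of control): plate controls were vehicle wells for no effect and cell-free wells for full effect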
# Conditions: HNT-34 AML viability, CellTiter-Glo luminescence, 48 h; series mostly up to 46 µM; viability (% of control): at the top concentration
# In short: (§1)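 Normalized to DMSO and empty-well controls, the luminescence data from CellTiter-Glo after 48 hr drug exposure were fitted across 11 concentrations. Reported metrics are area under the dose-response curve and its Z-transformed form.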
# Potency is the fitted concentration of half-maximal effect.
Compound,Potency,viability (% of control)
COc1cc2c(cc1Cc1cccc(Cl)c1F)c(=O)c(C(=O)O)cn2[C@H](CO)C(C)C,3.72 µM (active),
O=C(O)c1cn(C2CC2)c2cc(N3CCNCC3)c(F)cc2c1=O,,97.3% [at 8.46 µM]
O=[N+]([O-])c1cncn1CCN1CCOCC1,,107%
O=C1CCc2ccc(OCCCCN3CCN(c4cccc(Cl)c4Cl)CC3)cc2N1,20.9 µM (active),
CC(C)(C)c1cnc(CSc2cnc(NC(=O)C3CCNCC3)s2)o1,0.235 µM (active),
CCOC(=O)N1c2ccc(C(F)(F)F)cc2[C@@H](N(Cc2cc(C(F)(F)F)cc(C(F)(F)F)c2)C(=O)OC)C[C@H]1CC,,99.6%
COC(=O)C1=C(C)NC(C)=C(C(=O)OCCN2CCN(C(c3ccccc3)c3ccccc3)CC2)C1c1cccc([N+](=O)[O-])c1 (stereo unspecified),23.5 µM (active),
CCOc1ccccc1N=Nc1c(C)[nH]n(-c2nc(-c3ccccc3)cs2)c1=O,,96.4%
Cn1c(Nc2ccc(C(F)(F)F)cc2)nc2cc(Oc3ccnc(-c4ncc(C(F)(F)F)[nH]4)c3)ccc21,0.332 µM (active),
O=C1c2cccc(O)c2C(=O)c2c(O)cc(CO)cc21,,102%
OC[C@H](Cc1ccccc1)Nc1nc(Oc2ccc3c(c2)CCC3)nc2c1ncn2Cc1ccc(-c2ccccc2)cc1,7.42 µM (active),
CC[C@@]1([C@@H]2O[C@@H]([C@H]3O[C@@](O)(CO)[C@H](C)C[C@H]3C)C[C@H]2C)CC[C@H]([C@]2(C)CC[C@]3(C[C@H](O)[C@@H](C)[C@@H]([C@@H](C)[C@@H](OC)[C@H](C)C(=O)O)O3)O2)O1,0.0811 µM (active),
C[C@H](NC(=O)[C@@H](O)c1cc(F)cc(F)c1)C(=O)N[C@@H]1C(=O)N(C)c2ccccc2-c2ccccc21,,80.2%
CCc1nc(N)nc(N)c1-c1ccc(Cl)cc1,,98.2%
COc1cc2ncnc(Nc3cccc(Br)c3)c2cc1OC,9.34 µM (active),
O=C(Nc1ccccc1Br)N[C@@H]1CCN(c2ccc(C(F)(F)F)cn2)C1,,94.7%
CC(C)Cn1cnc2c(N)nc3ccccc3c21,,108% [at 15.6 µM]

# Experiment: BET inhibitor-based combinations targeting novel dependencies in MECOM-rearranged (r) AML: UCSD-AML1 cell line (AID 2202235); note: nearly all actives have a fitted effect of over 40% in size;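 for viability (% of control): plate controls were DMSO vehicle wells for no effect and blank wells for full effect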
# Conditions: UCSD-AML1 AML cells viability, CellTiter-Glo, 48 h; series mostly up to 46 µM; viability (% of control): at the top concentration
# In short: as §1
Compound,viability (% of control),Potency
CC(C)(C)OC(=O)CN(Cc1ccc(Cl)cc1)Cc1ccc([N+](=O)[O-])s1,89.6%,
O=C(O)c1cn(C2CC2)c2cc(N3CCNCC3)c(F)cc2c1=O,101% [at 8.46 µM],
O=[N+]([O-])c1cncn1CCN1CCOCC1,109%,
COc1ccc(C=Cc2cc(OC)c(OC)c(OC)c2)cc1NC(=O)[C@H](N)CO,,0.372 µM (active)
CCOC(=O)N1c2ccc(C(F)(F)F)cc2[C@@H](N(Cc2cc(C(F)(F)F)cc(C(F)(F)F)c2)C(=O)OC)C[C@H]1CC,110%,
C[C@]12CCC(=O)C=C1[C@@H]1C[C@@H]1[C@H]1[C@@H]3[C@@H]4C[C@@H]4[C@@]4(CCC(=O)O4)[C@@]3(C)CC[C@@H]12,115%,
C[C@]1(c2nc3c(C(N)=O)cccc3[nH]2)CCCN1,102%,
O=C(Cc1cccc(OC(F)(F)F)c1)Nc1ccc(CCCCc2nnc(NC(=O)Cc3ccccn3)s2)nn1,,0.0209 µM (active)
CN1C(=O)C[C@H](C(=O)N[C@@H](Cc2cnc[nH]2)C(=O)N2CCC[C@@H]2C(N)=O)NC1=O,110%,
COC(=O)C1=C(C)NC(C)=C(C(=O)OCCN2CCN(C(c3ccccc3)c3ccccc3)CC2)C1c1cccc([N+](=O)[O-])c1 (stereo unspecified),101%,
CCOc1ccccc1N=Nc1c(C)[nH]n(-c2nc(-c3ccccc3)cs2)c1=O,107%,
CC(C)c1ccccc1Cc1cc(C(=O)Nc2ccc(S(=O)(=O)c3ccccc3C(C)(C)C)cc2)c(O)c(O)c1O,,10.5 µM (active)
OC[C@H](Cc1ccccc1)Nc1nc(Oc2ccc3c(c2)CCC3)nc2c1ncn2Cc1ccc(-c2ccccc2)cc1,,4.68 µM (active)
CC[C@@]1([C@@H]2O[C@@H]([C@H]3O[C@@](O)(CO)[C@H](C)C[C@H]3C)C[C@H]2C)CC[C@H]([C@]2(C)CC[C@]3(C[C@H](O)[C@@H](C)[C@@H]([C@@H](C)[C@@H](OC)[C@H](C)C(=O)O)O3)O2)O1,,0.288 µM (active)
C[C@H](NC(=O)[C@@H](O)c1cc(F)cc(F)c1)C(=O)N[C@@H]1C(=O)N(C)c2ccccc2-c2ccccc21,92.2%,
CCc1nc(N)nc(N)c1-c1ccc(Cl)cc1,117%,
CC(C)Cn1cnc2c(N)nc3ccccc3c21,112% [at 15.6 µM],

# Experiment: BET inhibitor-based combinations targeting novel dependencies in MECOM-rearranged (r) AML: AML-191 cell line (AID 2202236; note: nearly all actives have a fitted effect of over 35% in size;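 for viability (% of control): plate controls were vehicle wells for no effect and wells without cells for full effect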)
# Conditions: AML-191 viability, CellTiter-Glo luminescence, 48 h; series mostly up to 46 µM; viability (% of control): at the top concentration
# In short: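 Here, 11-point titrations of each agent were applied to 500 seeded cells and incubated 48 hr; CellTiter-Glo signal, scaled against DMSO and empty wells, was integrated as AUC, then Z-scored within the individual line.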
Compound,viability (% of control),Potency
Nc1ncnc2c1ncn2[C@@H]1O[C@H](CO)[C@@H](O)[C@@H]1O,96.8%,
COc1cc2c(cc1Cc1cccc(Cl)c1F)c(=O)c(C(=O)O)cn2[C@H](CO)C(C)C,,9.34 µM (active)
O=c1cc(-c2ccccc2)oc2cc(O)c(O)c(O)c12,,18.6 µM (active)
O=C(O)c1cn(C2CC2)c2cc(N3CCNCC3)c(F)cc2c1=O,102% [at 8.46 µM],
O=[N+]([O-])c1cncn1CCN1CCOCC1,110%,
O=C1CCc2ccc(OCCCCN3CCN(c4cccc(Cl)c4Cl)CC3)cc2N1,,23.5 µM (active)
CC(C)(C)c1cnc(CSc2cnc(NC(=O)C3CCNCC3)s2)o1,,0.742 µM (active)
CNC(=O)c1cc(COc2nnc(Nc3ccc(Cl)cc3)c3ccoc23)ccn1,84.7%,
CCOC(=O)N1c2ccc(C(F)(F)F)cc2[C@@H](N(Cc2cc(C(F)(F)F)cc(C(F)(F)F)c2)C(=O)OC)C[C@H]1CC,100%,
C[C@]1(c2nc3c(C(N)=O)cccc3[nH]2)CCCN1,82%,
O=C(Cc1cccc(OC(F)(F)F)c1)Nc1ccc(CCCCc2nnc(NC(=O)Cc3ccccn3)s2)nn1,,0.118 µM (active)
CN1C(=O)C[C@H](C(=O)N[C@@H](Cc2cnc[nH]2)C(=O)N2CCC[C@@H]2C(N)=O)NC1=O,,20.9 µM (active)
COC(=O)C1=C(C)NC(C)=C(C(=O)OCCN2CCN(C(c3ccccc3)c3ccccc3)CC2)C1c1cccc([N+](=O)[O-])c1 (stereo unspecified),,26.3 µM (active)
CCOc1ccccc1N=Nc1c(C)[nH]n(-c2nc(-c3ccccc3)cs2)c1=O,99.7%,
Cn1c(Nc2ccc(C(F)(F)F)cc2)nc2cc(Oc3ccnc(-c4ncc(C(F)(F)F)[nH]4)c3)ccc21,,0.833 µM (active)
Nc1nc(=O)n([C@H]2C[C@H](O)[C@@H](CO)O2)cc1F,,0.186 µM (active)
CC(C)c1ccccc1Cc1cc(C(=O)Nc2ccc(S(=O)(=O)c3ccccc3C(C)(C)C)cc2)c(O)c(O)c1O,,9.34 µM (active)
O=C1c2cccc(O)c2C(=O)c2c(O)cc(CO)cc21,97.6%,
COc1cc2ncnc(Nc3cccc(Br)c3)c2cc1OC,,20.9 µM (active)
O=C(Nc1ccccc1Br)N[C@@H]1CCN(c2ccc(C(F)(F)F)cn2)C1,93.8%,
CC(C)Cn1cnc2c(N)nc3ccccc3c21,93.3% [at 15.6 µM],
COc1cccc2c1CCCC2CCCN1CCN(C2CCCCC2)CC1 (stereo unspecified),,5.9 µM (active)
